HCMV inh: blocks human cytomegalovirus replication. HFF cells, HCMV-luciferase reporter, 72 h; hits give low values. hit rate 4.5% among 410,000. AID 1259415. activity change, negative = inhibition, % at 57.5 µM; in the data active = activity change below about -60%; inconclusive = no clear call, values can overlap the other calls; inactive = above about -39%; also: % is scaled to controls: 0 for no effect and ±100 for the full control effect
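HFF cells seeded 16 h at 37C, treated with compounds, infected with luciferase-reporter HCMV at MOI 1 PFU/cell; luciferase read at 72 h post infection, normalized to buffer-only and Salinomycin controls.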
Pf growth 48h: P. falciparum growth inhibition at 48 hours (one generation); P. falciparum luciferase growth in erythrocytes, 48 h; Potency, µM (top dose mostly 28.7 µM), for inactives: at the top dose activity change, negative = inhibition, hits mostly inhibitors; hit rate 5.9% among 310,000; AID 504832; also: potency is read from the fitted curve at half-maximal effect; % is scaled to controls: 0 for no effect and ±100 for the full control effect
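Firefly luciferase activity from engineered P. falciparum reports growth; inhibitors lower the luminescent signal. Cultures contained 2% hematocrit erythrocytes at 0.1% final parasitemia.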
CHX counter: affects cycloheximide protein synthesis inhibition readout, counter-screen. cell reporter, cycloheximide protein synthesis inhibition counterscreen. max response, %. hit rate 12% among 300,000; in the data active = max response mostly above about 13%, no sharp cut-off; inactive = mostly below about 14%; also: read at 38.3 µM for the half of the compounds with a filed dose; 0% is about no effect
Shiga toxin inh: inhibitors of Shiga toxin in Vero cells. Vero cells, Shiga toxin protein synthesis inhibition reporter. inhibition, % at 38.7 µM. hit rate 9.2% among 290,000. AID 2315; in the data active = inhibition mostly above about 28%, no sharp cut-off; inactive = mostly below about 43%; also: 0% is about no effect
HCV inhibitor: blocks hepatitis C virus | hit rate 3.4% among 340,000 | Potency, µM (doses to about 41.8 µM), without a hit: top-dose activity change, negative = inhibition, usual class: inhibitors | AID 651820 | Huh7.5.1 HCVcc-Cre infection, luciferase reporter, 44 h; also: potency is read from the fitted curve at half-maximal effect; % is scaled to controls: 0 for no effect and ±100 for the full control effect
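Cells (1,000/well) were plated 4 h before compound, then infected with HCVcc-Cre virus (~0.5 moi). After 44 h further culture, infection was read as luciferase luminescence following a 15 min substrate incubation at room temperature.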
Pf growth 96h: P. falciparum growth inhibition at 96 hour, primary screen for plastid delayed-death inhibitors; P. falciparum luciferase reporter growth, 96 h; Potency, µM (doses to about 28.7 µM), for the others: at the highest dose activity change, negative = inhibition, actives largely listed as inhibitors; hit rate 6.9% among 320,000; AID 504834; also: potency is read from the fitted curve at half-maximal effect; % is scaled to controls: 0 for no effect and ±100 for the full control effect
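Two parasite generations (96 h, 37 C, 5% CO2) of compound exposure in infected erythrocytes (0.05% parasitemia, 2% hematocrit). Luciferase-reporter P. falciparum; decreased luminescence indicates inhibited growth, aimed at apicoplast-acting delayed death.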
Starred values were filed as active, the others as inactive; u = inconclusive; x = no result given; [ ] = dose if it differs, or a comment. Shown are actives, neighbours in structure and some others; about 21% of the full set was active somewhere. Unless noted, calls follow the shape of the dose curve; as a rule, active = well fitted inhibition curve with a large enough effect; inconclusive = small, poorly fitted or top-dose-only effect, or another doubt; inactive = no such curve, though single readings can be large or run the other way.

SMILES	HCMV inh	Pf growth 48h	CHX counter	Shiga toxin inh	HCV inhibitor	Pf growth 96h
CC(=O)c1ccc(OCCNS(=O)(=O)c2ccc(-n3cnnn3)cc2)cc1	5	-27%	-4	-4	-10%	-28%
O=C(COC(=O)c1ccc(S(=O)(=O)NCc2ccco2)cc1)Nc1ccccc1	-2	20%	x	x	11%	38%
Cc1cc(S(=O)(=O)Nc2ccc(C(=O)N3CCN(C(=O)c4ccco4)CC3)cc2)ccc1F	-20	x	-1	20	-25%	u
O=C(NCc1ccc(F)cc1Cl)c1cc(=O)[nH]c2ccc(S(=O)(=O)N3CCCCC3)cc12	-14	x	x	x	x	x
O=C1CCC(=O)N1CCCCCc1nc(-c2ccccc2)no1	31	92%	41*	64	-23%	x
C#CCOC(=O)/C(=C/C=C/c1ccccc1)NC(=O)c1ccccc1	29	10%	33	14	-8%	25%
O=C(CSc1nc2ccsc2c(=O)n1Cc1ccc(F)cc1)NCc1ccc(Cl)cc1	26	x	x	x	x	x
O=C(Nc1cc(-c2nc3cc(Cl)ccc3o2)ccc1Cl)c1ccco1	100	x	x	x	x	x
CC(NC(=O)CCc1nnc(-c2ccc(-c3ccccc3)cc2)o1)c1nccs1 (stereo not given)	u	-16%	14*	36	-22%	14%
O=C(CSc1nc2ncc(Cl)cc2[nH]1)c1c[nH]c2ccccc12	-13	10µM*	8	6	-26%	1.9µM*
Cc1cc(Br)ccc1SCC(=O)OCC(=O)NCc1ccco1	-12	19%	-1	14	1%	31%
CN(C)c1ccc(NC(=S)NC(=O)/C=C/c2ccco2)cc1	-10	18%	1	16	-5%	u
C/C(=N\OCC(=O)Nc1ccccc1C(C)(C)C)c1ccc2c(c1)OCCO2	u	9.3µM*	-1	-4	u	u
Cc1ccc(S(=O)(=O)N2CCOC2CNC(=O)C(=O)NCCc2c[nH]c3ccccc23)cc1 (stereo not given)	-80*	0%	-7	-6	u	u
Cc1ccc(-c2nnc(-c3ccc4c(c3)OCO4)o2)cc1	116	110%	46*	101*	-6%	0%
CCCSc1ncc(Cl)c(C(=O)N(Cc2ccc(Cl)cc2)Cc2ccco2)n1	-66*	x	x	x	x	x
CCCCn1c(/C=C/c2ccco2)nc2ccccc21	-13	39%	5	-3	-5%	u
Cc1ccc(N2C(=O)c3ccccc3C2Nc2ccc(S(=O)(=O)N3CCOCC3)cc2)nc1 (stereo not given)	33	x	7	-6	-21%	2%
OCc1cccc[n+]1Cc1ccccc1	37	x	x	x	13%	x
CCc1nc2c(c(=O)[nH]1)C(CC)(CC)Cc1ccccc1-2	4	0%	-3	-10	28%	-4%
CN(C)CCNC(=O)CN1C(=O)CCn2nc(-c3cn(C)c4ccccc34)cc21	5	x	x	x	x	x
COC(=O)c1cc(Br)c(=O)n(CCN2CCCC2)c1	-90*	38%	-2	-3	1%	u
O=C(c1cc(COc2c(F)cccc2F)on1)N1CC[C@@H]2CCCC[C@H]2C1	10	x	x	x	x	x
Cc1ccc(NC(=O)c2ccc(NCCc3ccccc3)c([N+](=O)[O-])c2)cc1F	18	0%	-1	-9	u	8.3µM*
Cc1ccc2nc(N(CCN(C)C)C(=O)c3ccc4ccccc4c3)sc2c1	x	14%	24	17	0%	-6%
SMILES	HCMV inh	Pf growth 48h	CHX counter	Shiga toxin inh	HCV inhibitor	Pf growth 96h
CC1CN=C(c2cc(Cl)c(N)c(Cl)c2)c2c3ccccc3[n+]([O-])n21 (stereo not given)	55	x	x	x	x	x
Cc1ccc(-c2nc(S(=O)(=O)c3ccccc3)c(SCC(=O)NCC3CCCO3)o2)cc1 (stereo not given)	-60*	u	-2	15	u	u
Cc1ccc(Cl)c(OCC(=O)OCC(=O)c2ccc[nH]2)c1	-6	x	x	x	5%	x
O=C1C(Cl)=C(N2CCCCC2)C(=O)C(Cl)=C1c1cnc(N2CCCCC2)s1	x	10µM*	-3	13	u	-6%
CCOc1ccccc1C1CC(c2ccc(Br)cc2)Nc2nc(N)nn21 (stereo not given)	1	u	0	-13	2%	7.4µM*
Cc1ccc(C(=O)OCCOc2cccc(Cl)c2)cc1S(=O)(=O)N1CCOCC1	-11	23%	x	x	-23%	u
CCOC(=O)c1ccc(Nc2nc3ccc(C(=O)c4ccccc4)cc3n3c(C)nnc23)cc1	-18	x	x	x	x	x
COc1cc(C#Cc2c(-c3cncn3C)n(C)c3ccc(-c4cnc(N5CCOCC5)nc4)cc23)cc(OC)c1	47	x	x	x	15%	x
CCN(CCCNC(=O)CSc1cc(=O)n(C)c2cc(Cl)ccc12)c1ccccc1	16	x	x	x	x	x
COc1cccc(NC(=O)CSC2=Nc3ccccc3C3=NC(CCC(=O)NC4CCCCC4)C(=O)N23)c1 (stereo not given)	0	x	x	x	x	x
Cc1oc(-c2ccc(Cl)cc2)nc1CN1CCC(C(=O)NCCCN2CCCC2=O)CC1	-16	x	-6	-17	u	u
CC(=O)Nc1sc(-c2ccc(Cl)cc2)nc1-c1ccccc1	0	12%	0	-7	u	-1%
Cc1cc(Cl)n2c(nc3ccccc32)c1C#N	-22	8.3µM*	-2	17	u	u
Cc1cc2nc(/C=C/c3nc4cc(C)c(C)cc4[nH]3)[nH]c2cc1C	20	0.47µM*	4	2	-5%	0.33µM*
COc1cc(C(=O)Nc2ccc(C(C)=O)cc2)c(Br)c(OC)c1OC	98	60%	42*	70*	-14%	82%
COc1ccc(NC(=O)CC2NCCNC2=O)c(OC)c1 (stereo not given)	2	x	x	x	x	x
Cc1ccccc1Nc1c(-c2ccc(N3CCOCC3)cc2)nc2cnccn12	26	-11%	25*	73	1%	-21%
CCc1cc(C(=O)N2CCc3c([nH]c4ccccc34)C2c2ccc(OC)cc2F)no1 (stereo not given)	-64*	52%	-4	-5	u	u
CSc1ncc(Cl)c(C(=O)Nc2ccccc2[N+](=O)[O-])n1	54	66%	-2	-6	4%	9.3µM*
COc1ccc(N(CC(O)Cn2nnc3ccccc32)S(=O)(=O)c2ccc(C)cc2)cc1 (stereo not given)	-62*	u	-1	21	11%	x
Cc1cccc(N(Cc2ccccc2)C(=O)CCl)c1	-116*	u	8	21	4µM*	u
O=C(O)Cc1csc(-c2cccc(F)c2)n1	7	33%	7	30	-4%	0%
CCc1ccccc1N1CCN(S(=O)(=O)c2cc(OC)ccc2OC)CC1	41	-12%	-1	-7	u	10µM*
CC(C)Cc1nnc(NC(=O)CCC(=O)N2CCN(c3ccc(Cl)cc3)CC2)s1	u	-8%	-3	-7	u	u
CN1C(=O)/C(=C/c2cc3c(cc2Br)OCO3)NC1=S	-33	19%	-7	-5	19%	u
COc1cccc2cc(C(=O)N3CCCc4ccccc43)oc12	8	-21%	-4	-22	-5%	-39%
Cc1ccccc1C1=NC(c2ccc(F)cc2F)ON1 (stereo not given)	-17	125%	30*	85	-3%	x
CCOC(=O)C1CCCN(c2ncnc3c2cnn3-c2ccc(OC)cc2)C1 (stereo not given)	29	101%	35*	70*	-6%	u

Compound activity from PubChem.
